Source: PubChem BioAssay (Tox21)
Active and inactive are the calls of the source. Where a call stands in place of a potency, no number is given. Unless noted, calls follow the shape of the dose curve; as a rule, active = well fitted curve in the direction sought with a large enough effect in the repeat runs; inconclusive = weak or mixed curves; inactive = no such curve, though single readings can be large; an effect the other way counts as inactive or inconclusive.

Tests used:
[1] = qHTS assay to identify small molecule antagonists of the thyroid receptor (TR) signaling pathway - cell viability counter screen (AID 743064); also: nearly all actives have a fitted effect of over 50% in size; also: potency is read from the fitted curve at half-maximal effect
Summary of the method: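 Same-well viability check: GH3.TRE-Luc cells stimulated with 1 nM T3 alongside test compound for 23.5 h, followed by CellTiter-Fluor fluorescence.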

[2] = qHTS assay to identify small molecule antagonists of the thyroid receptor (TR) signaling pathway (AID 743065); also: nearly all actives have a fitted effect of over 55% in size; also: potency is read from the fitted curve at half-maximal effect
Summary of the method: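 Antagonism measured as loss of luciferase signal in GH3 cells stably carrying a TRE-luciferase reporter, co-treated with compound and T3 (1 nM final) for 23.5 h at 37 C. Viability was read in the same well by CellTiter-Fluor.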

[3] = system: thyroid hormone receptor (rat, GH3 cells); assay: qHTS assay to identify small molecule agonists of the thyroid receptor (TR) signaling pathway (AID 743066; calls by dose curve)
[4] = qHTS assay to identify small molecule antagonists of the estrogen receptor alpha (ER-alpha) signaling pathway - cell viability counter screen (AID 743074; calls by dose curve; also: nearly all actives have a fitted effect of over 45% in size)
[5] = qHTS assay to identify small molecule antagonists of the estrogen receptor alpha (ER-alpha) signaling pathway using the BG1 cell line - cell viability counter screen (AID 743081);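 also: compound given together with 17beta-estradiol as the ER stimulus; nearly all actives have a fitted effect of over 45% in size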
Aromatase (Homo sapiens) = Aromatase (Homo sapiens) (UniProt P11511); assay: qHTS assay to identify aromatase inhibitors (AID 743083); also: nearly all actives have a fitted effect of over 55% in size; also: potency is read from the fitted curve at half-maximal effect
[6] = biological target: Estrogen receptor (Homo sapiens) (UniProt P03372); assay: qHTS assay to identify small molecule antagonists of the estrogen receptor alpha (ER-alpha) signaling pathway (AID 743069; active = well fitted curve in the direction sought with a large enough effect in the signal ratio in the repeat runs, not every such curve was filed as active; inconclusive = weak or mixed curves, or effect the other way; inactive = no such curve, though single readings can be large or run the other way; the % refers to the signal ratio; also: potency is read from the fitted curve at half-maximal effect)
Summary of the method: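 Fluorescence intensity from a beta-lactamase FRET substrate served as the read-out. Cells: HEK293 with stably integrated ER-alpha-UAS-bla reporter. Agonist 17beta-estradiol was co-added with compounds; incubation 18 hr at 37C, substrate 2 hr at room temperature.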

[7] = biological target: Estrogen receptor (Homo sapiens) (UniProt P03372); assay: qHTS assay to identify small molecule agonists of the estrogen receptor alpha (ER-alpha) signaling pathway (AID 743075; calls by dose curve; also: potency is read from the fitted curve at half-maximal effect)
[8] = biological target: Estrogen receptor (Homo sapiens) (UniProt P03372); assay: qHTS assay to identify small molecule agonists of the estrogen receptor alpha (ER-alpha) signaling pathway using the BG1 cell line (AID 743079); conditions: BG1Luc4E2 cells, ERE-luciferase agonist, 22 h; activation: at 70.3 µM (top of the series); also: nearly all actives have a fitted effect of over 20% in size; also: potency is read from the fitted curve at half-maximal effect
[9] = qHTS assay to identify small molecule antagonists of the estrogen receptor alpha (ER-alpha) signaling pathway using the BG1 cell line (AID 743080; calls by dose curve;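 also: BG1 cells stimulated with 17beta-estradiol alongside compound; nearly all actives have a fitted effect of over 25% in size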)
Summary of the method: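 BG1-Luc-4E2 cells (endogenous full-length ER-alpha, 4xERE luciferase) hormone-starved 5 days in charcoal-stripped FBS, plated 4,000/well for 24 h, then compound plus 17beta-estradiol for 21.5 h at 37 C; ONE-Glo luminescence read.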

Sequence of Aromatase (Homo sapiens) (P11511 whole entry, looked up): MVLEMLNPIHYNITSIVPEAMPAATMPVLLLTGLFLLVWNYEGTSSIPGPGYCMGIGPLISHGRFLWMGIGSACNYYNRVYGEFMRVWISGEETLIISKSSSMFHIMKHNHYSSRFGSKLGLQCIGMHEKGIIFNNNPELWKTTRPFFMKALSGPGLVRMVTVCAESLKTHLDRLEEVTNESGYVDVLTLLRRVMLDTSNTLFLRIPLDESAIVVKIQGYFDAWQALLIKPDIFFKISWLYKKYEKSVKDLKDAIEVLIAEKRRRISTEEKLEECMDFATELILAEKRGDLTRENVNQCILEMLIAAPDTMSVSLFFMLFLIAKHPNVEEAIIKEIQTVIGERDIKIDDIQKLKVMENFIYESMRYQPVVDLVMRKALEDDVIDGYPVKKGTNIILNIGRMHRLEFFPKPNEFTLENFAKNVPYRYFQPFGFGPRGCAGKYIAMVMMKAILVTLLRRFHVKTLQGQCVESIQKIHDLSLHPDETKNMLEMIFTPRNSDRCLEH
Sequence of Estrogen receptor (Homo sapiens) (P03372 whole entry, looked up): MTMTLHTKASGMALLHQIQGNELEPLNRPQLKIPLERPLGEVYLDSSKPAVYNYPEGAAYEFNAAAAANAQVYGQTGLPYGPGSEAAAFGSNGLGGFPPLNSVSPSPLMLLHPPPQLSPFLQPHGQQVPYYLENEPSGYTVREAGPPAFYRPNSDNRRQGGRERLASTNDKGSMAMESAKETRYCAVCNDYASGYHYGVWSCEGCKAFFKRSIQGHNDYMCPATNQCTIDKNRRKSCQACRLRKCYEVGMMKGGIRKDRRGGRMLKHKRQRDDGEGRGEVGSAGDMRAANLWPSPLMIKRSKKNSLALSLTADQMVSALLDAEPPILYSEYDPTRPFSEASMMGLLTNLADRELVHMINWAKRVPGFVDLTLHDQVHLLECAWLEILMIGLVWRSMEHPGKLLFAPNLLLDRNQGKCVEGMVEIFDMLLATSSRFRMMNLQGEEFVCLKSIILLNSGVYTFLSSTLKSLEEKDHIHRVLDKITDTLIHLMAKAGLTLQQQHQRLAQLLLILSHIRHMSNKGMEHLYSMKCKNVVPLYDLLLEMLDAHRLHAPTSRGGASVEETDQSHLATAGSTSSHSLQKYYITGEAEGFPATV

| Compound | Potency [1] | Potency [2] | outcome [3] | Potency [4] | Potency [5] | Potency (Aromatase (Homo sapiens)) | Potency [6] | Potency [7] | Potency [8] | Potency [9] |
| --- | --- | --- | --- | --- | --- | --- | --- | --- | --- | --- |
| c1csc(SSc2cccs2)c1 | inactive | inactive | inactive | inactive | inactive | inactive |  |  |  |  |
| CCCCCCCCN | inactive | inactive | inactive | inactive | inactive | inactive |  |  |  |  |
| CCOC(=O)OC(C)OC(=O)[C@@H]1N2C(=O)[C@@H](NC(=O)[C@H](N)c3ccccc3)[C@H]2SC1(C)C (some centres not stated) | inactive | inactive | inactive | inactive | inactive | inactive |  |  |  |  |
| CCC1NC(=O)c2cc(S(N)(=O)=O)c(Cl)cc2N1 (configuration not stated) | inactive | inactive | inactive |  | inactive | inactive |  |  |  |  |
| CC/C=C1/OC(=O)c2ccccc21 | inactive | inactive | inactive | inactive | inactive | inactive |  |  |  |  |
| CCOC(=O)c1ccc(OCCN2C[C@H](O)[C@@H](O)[C@H](O)[C@H]2CO)cc1 | inactive | inactive | inactive |  | inactive | inactive | inactive | inactive | inactive | inactive |
| CC(C)c1nc(CN(C)C(=O)N[C@H](C(=O)N[C@@H](Cc2ccccc2)C[C@H](O)[C@H](Cc2ccccc2)NC(=O)OCc2cncs2)C(C)C)cs1 | 15 µM (active) | 10.6 µM (active) | inactive | inactive |  | inactive |  | inactive | inactive | inactive |
| CC(C)C=O | inactive | inactive | inactive | inactive | inactive | inactive |  |  |  |  |
| O=c1cc(-c2ccccc2)oc2cc(O)cc(O)c12 | 54.5 µM (active) | 54.5 µM (active) | inactive | inactive | inactive |  |  |  |  |  |
| O=C1NCCN1CCO | inactive | inactive | inactive | inactive | inactive | inactive |  |  |  |  |
| C=C(C)C(=O)OCCOCCOC(=O)C(=C)C | inactive | inactive | inactive | inactive | inactive | inactive |  | inactive | inactive |  |
| NC(=O)c1ccncc1 | inactive | inactive | inactive | inactive | inactive | inactive |  |  |  |  |
| COc1ccccc1NC(=O)c1cc2ccccc2cc1O | inactive | 17.2 µM (active) | inactive |  |  | 24.3 µM (active) |  | inactive |  |  |
| N#[N+]c1ccc2c(S(=O)(=O)[O-])cccc2c1O | inactive | inactive | inactive | inactive | inactive | inactive |  | inactive |  | inactive |
| CCOC(=O)C1=C(C)NC(C)=C(C(=O)OC)C1c1cccc(Cl)c1Cl (configuration not stated) | 18.8 µM (active) | 18.8 µM (active) | inactive | inactive | inactive | inactive |  | 10.7 µM [activator] (active) | inactive | inactive |
| CC(CCC(=O)O)C(=O)O (configuration not stated) | inactive | inactive | inactive | inactive | inactive | inactive |  |  |  |  |
| O=C=Nc1cccc(C(F)(F)F)c1 | 60.7 µM (active) | 54.1 µM (active) | inactive | inactive | inactive |  |  | inactive | inactive |  |
| CO/N=C(/C(=O)N[C@@H]1C(=O)N2C(C(=O)O)=C(COC(N)=O)CS[C@H]12)c1ccco1 | inactive | inactive | inactive | inactive | inactive | inactive |  |  |  |  |
| CC1CC(C)C(=O)C1=O (configuration not stated) | inactive | inactive | inactive | inactive | inactive | inactive |  |  |  |  |
| CCCCCCNC(=O)n1cc(F)c(=O)[nH]c1=O | 10.6 µM (active) | 2.66 µM (active) | inactive | inactive | inactive | inactive |  |  |  |  |
| c1cc(N(CC2CO2)CC2CO2)ccc1Cc1ccc(N(CC2CO2)CC2CO2)cc1 (configuration not stated) | 13.7 µM (active) | 8.63 µM (active) | inactive | inactive |  | 30.6 µM (active) |  |  |  |  |
| C[C@@]12CCC[C@H]1[C@@H]1CC[C@H]3C[C@@H](O)CC[C@]3(C)[C@H]1CC2 | inactive | inactive | inactive |  | inactive |  |  |  |  |  |
| O=c1cc(-c2ccccc2)oc2ccc3ccccc3c12 | inactive | 9.69 µM (active) | inactive |  | inactive | 13.7 µM (active) |  | inactive | 2.43 µM (active) |  |
| CCCCCCCCCI | inactive | inactive | inactive | inactive | inactive | inactive | inactive |  |  |  |
| CCC1(CO)COCOC1 | inactive | inactive | inactive |  | inactive | inactive | inactive | inactive | inactive | inactive |
| CCOC(=O)c1ccccc1C(=C1C=C(Br)C(=O)C(Br)=C1)c1cc(Br)c(O)c(Br)c1 | 45.7 µM (active) | 18.2 µM (active) | inactive |  | inactive | inactive | 5.8 µM [inconclusive] (active) |  | inactive |  |
| CC1(C)[C@@H](OC(=O)CCC(=O)O)CC[C@]2(C)[C@H]3C(=O)C=C4[C@@H]5C[C@@](C)(C(=O)O)CC[C@]5(C)CC[C@@]4(C)[C@]3(C)CC[C@@H]12 | inactive | inactive | inactive | inactive | inactive | inactive |  |  |  |  |
| CC1=C(CC=O)C(C)(C)CCC1 | inactive | inactive | inactive | inactive | inactive | inactive |  |  |  |  |
| CC1(C)O[C@@H]2C[C@H]3[C@@H]4C[C@H](F)C5=CC(=O)C=C[C@]5(C)[C@H]4[C@@H](O)C[C@]3(C)[C@]2(C(=O)CO)O1 | inactive | inactive | inactive | inactive | inactive | inactive |  |  | inactive |  |
| NCCNCCO | inactive |  | inactive | inactive | inactive | inactive | inactive | inactive | inactive | inactive |
